Reference: PubChem BioAssay (NCATS)
Values joined by “and” are separate entries in the source; they are usually repeats but may differ in a detail not shown here. Identical values can stand only once. Results filed as inconclusive are left out. Unmarked numbers belong to inactive results. Active and inactive are the calls of the source. Calls come from the whole dose curve; as a rule, active = well fitted inhibition curve with a large enough effect; inconclusive = small, poorly fitted or top-dose-only effect; inactive = no such curve, though single readings can be large or run the other way.

Assay: Primary qHTS for inhibitors of nuclear receptor binding SET domain protein 2 (NSD2) in an RCH-ACV wild type WT cells (2C) (AID 1645877); note: nearly all actives have a fitted effect of over 70% in size
Details: RCH-ACV (leukaemia line) NSD2 WT (2C) viability, CellTiter-Glo, 72 h; series mostly up to 44.9 µM; activity change, negative = cell killing: at the top concentration
% is set by controls: 0 for no effect and ±100 for the full control effect; potency is the fitted concentration of half-maximal effect.

| SMILES | Potency | activity change, negative = cell killing | outcome |
| --- | --- | --- | --- |
| Oc1ccc(/C=C/c2cc(O)cc(O)c2)cc1 | 18.8 µM (active) and 11.8 µM (active) | – | – |
| CN(C)CCCSc1ccccc1NC(=O)/C=C/c1ccccc1 | – | -10.1% | – |
| COc1cc(C)c(/C=C/C(C)=C/C=C/C(C)=C/C(=O)O)c(C)c1C | 18.6 µM (active) | – | – |
| NC[C@H]1O[C@H](O[C@H]2[C@H](O)[C@@H](O[C@H]3O[C@H](CO)[C@@H](O)[C@H](N)[C@H]3O)[C@H](N)C[C@@H]2N)[C@H](N)C[C@@H]1O | – | – | inactive |
| CC(=O)Oc1cccc2c1C(=O)c1c(OC(C)=O)cc(C(=O)O)cc1C2=O | – | -1.61% | – |
| CCCCC[C@H](O)/C=C/[C@H]1[C@H](O)CC(=O)[C@@H]1CCCCCCC(=O)O | 20.9 µM (active) | – | – |
| O=C(O)CCC(=O)c1ccc(-c2ccccc2)cc1 | – | – | inactive |
